Data reported in the supplement of paper PMC9897528.

These compounds were tested on Scedosporium aurantiacum CBS 136046 (assay: growth inhibition relative to DMSO control (OD600); higher = more antifungal activity, active = 80 or more; extreme values may be limits of the assay). Details: 5 µM; 72 h; 37 °C.
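Also: conidia screened in RPMI 1640 medium under 5% CO2, growth read by spectrophotometer, medium with 0.5% DMSO serving as the untreated reference.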

Growth inhibition, active:
Clc1cc(Cl)c2c(c1)CCc1ccccc1C2n1ccnc1 (stereo not drawn) 80.2%

Growth inhibition, inactive:
COc1c(F)c(F)cc2c(=O)c(C(=O)O)cn(C3CC3)c12 43.8%, O=c1oc2ccc(Br)cc2cc1CSc1ncc[nH]1 18.7%, COCCn1cnc2c(O)nc(Nc3ccccc3)nc21 5.59%, CC(C)C(=O)N[C@H]1[C@H]([C@H](O)[C@H](O)CO)OC(C(=O)O)=C[C@@H]1N=[N+]=[N-] 9.45%, CC(C)Nc1ncnc2c1cnn2-c1ccc(Cl)cc1 10.7%, CCc1nc2ccccn2c1C(=O)NCc1ccccc1 13%, C[C@H]1CC[C@@]2(O)C(C)(C)[C@@H]3CC[C@@]2(C)[C@H]1C3 12.7%, Nc1nc(=O)c(Br)c(-c2ccccc2)[nH]1 0.62%, Cc1cc(C2CCCCC2)n(O)c(=O)c1 18.5%, CCc1cc(CCCOc2c(C)cc(-c3noc(C(F)(F)F)n3)cc2C)on1 7.39%, C[C@@H]1O[C@@H]1P(=O)(O)O 3.95%, NC(=O)c1c(N)sc2c1CCCCC2 6.23%, CN(C)[C@@H]1C(=O)C(C(N)=O)=C(O)[C@@]2(O)C(=O)C3=C(O)c4c(O)c(NC(=O)CN5CCCC5)cc(F)c4C[C@H]3C[C@@H]12 0%, CC1(C)CC(NC(=O)C(=O)Nc2ccc(Cl)cc2)CC(C)(C)N1 8.43%, O=c1cc(Nc2ccc3ccccc3c2)[nH]c(=O)[nH]1 0.738%, C[Si]1(C)CCN(Cc2cc(-c3ccc(Cl)cc3)n(-c3ccc(Cl)cc3)n2)CC1 10%, O=C(NNC(=S)Nc1ccc(Cl)cc1)c1ccncc1 10.8%, COc1cc(C2C3=C(CC(C)(C)CC3=O)Nc3ccccc3N2C(C)=O)ccc1OCc1ccccc1 (stereo not drawn) 0.481%, CNCC(=O)OCc1cccnc1N(C)C(=O)OC(C)[n+]1cnn(C[C@](O)(c2cc(F)ccc2F)[C@@H](C)c2nc(-c3ccc(C#N)cc3)cs2)c1 (stereo partly drawn) 59.5%, COc1ccc(NS(=O)(=O)c2ccc(Cl)s2)cn1 11.2%, COc1ccc(C[C@@H](C)[C@@H](C)Cc2ccc(OC)c(OC)c2)cc1OC 8.67%, O=C(NCc1ncc(C(F)(F)F)cc1Cl)c1c(Cl)cccc1Cl 0%, CC(C)(C)c1cccc(-c2nc3cc(C(=N)N)ccc3[nH]2)c1O 17.4%, O=C(c1cc(O)nc2ccccc12)N1CCN(c2ccccc2)CC1 5.66%, O=S(=O)(Nc1cccc2cccnc12)c1ccccc1 13.6%, C=CCN(C(=O)OCc1ccc([N+](=O)[O-])cc1)C1CCN(CC[C@](C)(CN(C)S(=O)(=O)c2ccccc2)c2ccccc2)CC1 34.9%, CCCCCCCCCN1C[C@@H](O)[C@H](O)[C@@H](O)[C@@H]1CO 13.7%, O=C(CC1Sc2ncnn2C1=O)Nc1ccc(Br)cc1 (stereo not drawn) 33.4%, O=C(CP(=O)(O)O)NCCc1cccc(Oc2ccccc2)c1 31.5%, CC[C@@]1(O)C(=O)OCc2c1cc1n(c2=O)Cc2cc3c(CN(C)C)c(O)ccc3nc2-1 21.5%, Cn1cc(NC(=O)c2cc(NC(=O)c3ccc(/C=C/c4cnc5ccccc5c4)cc3)cn2C)cc1C(=O)NCCN1CCOCC1 0%, Cc1c(CN(C)C(=O)/C=C/c2cnc3c(c2)C(C)(C)C(=O)N3)oc2ccccc12 19.3%, N[C@H](CCC(=O)N[C@@H](Cc1c[nH]c2ccccc12)C(=O)O)C(=O)O 1.28%, O=C(NN1C(=O)[C@@H]2[C@@H]3C=C[C@@H]([C@H]4C[C@@H]34)[C@@H]2C1=O)c1ccc(C(F)(F)F)cc1 6.47%, CC(C)(C)NC(=O)N[C@H](C(=O)N1C[C@H]2[C@@H]([C@H]1C(=O)NC(CC1CCC1)C(=O)C(N)=O)C2(C)C)C(C)(C)C (stereo partly drawn) 10.8%, NC[C@H]1OB(O)c2c(OCCCO)cccc21 34.1%, O=c1nc(N2CCN(CC3CCCCC3)CC2)sc2c([N+](=O)[O-])cc(C(F)(F)F)cc12 28.5%
